# Reference: PubChem BioAssay AID1347131 (National Center for Advancing Translational Sciences (NCATS), 2019)
# Hit rate of the full screen: of about 410,000 compounds, about 2,000 (0.49%) were called active. About 8% were inconclusive and are not listed. This excerpt belongs to a sample that is enriched for actives. Unmarked numbers belong to inactive results. The call rests on the fitted dose curve; tested in HEK293 reporter line.
# Assay: qHTS Assay for Foot and Mouth Disease Virus Antivirals: Primary Screen against the MLPCN compound library; further: nearly all actives have a fitted effect of over 55% in size
# Conditions: FMDV antiviral cell-based qHTS; series mostly up to 57.9 µM; activity, negative = inhibition: at the top concentration
# Potency means the concentration at half of the fitted maximal effect.
Structure (SMILES),"activity, negative = inhibition [%]",Potency
COc1ccc(NS(=O)(=O)c2ccc(-n3cccn3)cc2)cc1OC,-26.1,–
C=CCn1c(SCC(=O)Nc2cccnc2Cl)nnc1-c1ccccc1F,-44.1,–
CC(C)CC(=O)Nc1nnc(SCC(=O)Nc2ccc(F)cc2)s1,-44.4,–
COc1ccc(-c2cccc([C@H]3[C@@H]4C=CC[C@@H](C)[C@@H]4C(=O)N3Cc3ccccc3)c2)cc1,-37.7,–
O=C(Nc1ccccc1)N1CCCN(c2ccc(C(F)(F)F)cn2)CC1,-41,–
Cc1ccc(Cl)c(OCCN2CCc3ccccc3C2)c1,-34.8,–
CCOC(=O)CC1(C)NC(C(=O)O)C(C)(C)S1 (centres undefined),0,–
COc1ccccc1N1CCN(c2ncnc3c2cnn3-c2ccc(C)cc2)CC1,-32.8,–
Cc1ccc2nc(-c3ccc(NC(=O)CCN4C(=O)c5ccccc5C4=O)cc3)sc2c1,–,7.08 µM (active)
COc1cc(/C=C2\SC(=S)N(CC(=O)NC(C)(C)C)C2=O)cc(OC)c1OC,-30.8,–
COc1ccccc1OCCNC(=O)c1cc(C2CC2)nc2c1cnn2C(C)C,-40,–
CC1Cc2nc(SCC(=O)N3CCN(c4ccccc4)CC3)n(C)c(=O)c2S1 (centres undefined),-31.1,–
Cc1ccccc1Nc1sc(C(=O)c2ccccc2)c(N)c1S(C)(=O)=O,-27.5,–
O=C(O)C1C2C=CC(C2)C1C(=O)Nc1ccc2c(c1)OCCO2 (centres undefined),-31.9,–
Cc1cccnc1NC(=O)c1cc2ccccc2oc1=O,–,10 µM (active)
c1nc(NCc2ccc3c(c2)OCO3)c2cc(-c3ccc4c(c3)OCCO4)ccc2n1,-30.8,–
N#Cc1c(/N=C/c2cccs2)sc2c1CCCCC2,–,25.1 µM (active)
COC(=O)c1[nH]c2ccccc2c1NC(=O)CN1CCN(c2cccc(OC)c2)C(C)C1 (centres undefined),–,28.2 µM (active)
Cc1ccc(N2C(=O)CC(N3CCN/C3=C3\CC/C(=C\c4ccccc4)C3=O)C2=O)cc1 (centres undefined),-34.8,–
Cc1ncsc1CCC(=O)N1CCCC(c2nc(-c3ccncc3)ncc2-c2ccccc2)C1 (centres undefined),-30.6,–
Cc1sc(NC(=O)c2ccccc2)c(C(=O)c2ccccc2)c1C,-34,–
Cc1ccccc1CS(=O)(=O)c1ccc(C(=O)N2CCOCC2)cc1[N+](=O)[O-],-30.7,–
Cc1cccc(CNc2ncnc3ccc(-c4ccc5c(c4)OCCO5)cc23)c1,-20.3,–
COc1ccc(-c2noc(C3CC(=O)N(c4cc(C)cc(C)c4)C3)n2)cc1 (centres undefined),-32.6,–
CN(C)N(Cc1ccccc1)C(=O)C(O)(c1ccccc1)c1ccccc1,-30.8,–

Structure (SMILES),"activity, negative = inhibition [%]",Potency
O=C(NCc1ccc(F)cc1)c1cc(Sc2ccc(F)cc2F)nc2ccccc12,-34,–
CCCc1nn2cc(-c3ccc(C)c(C)c3)nc2s1,–,14.1 µM (active)
COc1cc(SC)ccc1C(=O)NCCOc1c(C)cc(C)cc1C,-35.5,–
O=C1NC(=O)N(CCc2ccc(F)cc2)C(=O)/C1=C/C=C/c1ccccc1,–,10 µM (active)
CCOC(=O)c1cc(-c2ccccc2)n(CCC(=O)N2CCN(c3ccccc3OC)CC2)c1C,-30.1,–
CCOc1ccc2nc(NC(=O)c3ccccn3)sc2c1,–,12.6 µM (active)
c1ccc(Sc2cccc3ccccc23)c(CNC2=NCCN2)c1,-36.1,–
O=S(=O)(Nc1ccc2ccccc2n1)c1ccc2c(c1)CCO2,113,–
CCOC(=O)c1nc2ccccc2s1,101,–
CN(C)c1ccc(C(=O)N2CCCC(CCC(=O)N3CCN(c4ccccn4)CC3)C2)cc1 (centres undefined),-31.5,–
CCC(C)n1c(S(=O)(=O)O)nc2ccccc21 (centres undefined),-41.2,–
O=C(CCCCn1c(=O)c2ccccc2n(CC(=O)Nc2cccc(F)c2)c1=O)NCc1ccccc1Cl,-35,–
NC(=O)c1cccn(Cc2ccc(C(F)(F)F)cc2)c1=O,-36.5,–
CC(C)(C)n1ncc2c(=O)n(CC(=O)Nc3ccc(Cl)cc3)cnc21,-38.5,–
CCCCCC(=O)N1CC2(CC(c3cccc(NC(=O)COc4ccc(Cl)cc4)c3)=NO2)C[C@@H]1C(N)=O (some centres undefined),–,14.1 µM (active)
C=CCn1c(SCC(=O)Nc2nc3ccccc3s2)nnc1-c1ccccc1O,–,25.1 µM (active)
COc1ccc(CC(=O)N(Cc2ccccc2)c2ccc(C)cc2)cc1OC,-32.2,–
Cc1cc(=O)[nH]c(N/N=C/C2=C(N3CCOCC3)C(=C\c3ccc(Cl)cc3)/CC2)n1,-36.7,–
CCOC(=O)c1cc(-c2ccccc2)sc1NC(=O)CCN1C(=O)c2ccccc2C1=O,-32.5,–
CN(Cc1nc2ccccc2c(=O)[nH]1)C(=O)c1cccc(S(=O)(=O)N2CCCCCC2)c1,-38.5,–
O=C(Nc1nc(-c2ccc(S(=O)(=O)N3CCCC3)cc2)cs1)C1COc2ccccc2O1 (centres undefined),-34.4,–
CC1CN(S(=O)(=O)c2ccc(C(=O)Nc3ccccc3F)cc2)CC(C)O1 (centres undefined),-34.4,–
CC(=O)c1cccc(NC(=O)CN2CCc3cc4c(cc3C2C)OCCCO4)c1 (centres undefined),-31.7,–
O=C(CN1CCN(c2ccccn2)CC1)Nc1cccc(C(F)(F)F)c1,-43.4,–
COc1ccc2c(c1)C1(C)CC(C)(C)N2C(=O)N1c1ccccc1 (centres undefined),-39.4,–

Structure (SMILES),"activity, negative = inhibition [%]",Potency
Cc1nn(Cc2ccc(Cl)cc2)c(=O)n1N(C)c1ncc(C(F)(F)F)cc1Cl,-32.6,–
CCOc1cccc2cc(C(=O)NC(C)c3ccccc3)c(=N)oc12 (centres undefined),-32,–
C=CC[C@@H](Cc1ccc(F)cc1)C(=O)OC[C@H]1CCCN1C(=O)[C@@H](CC=C)CC(=O)N(CCO)Cc1ccccc1,-34.2,–
COc1cccc(CNC(=O)c2cccc(S(=O)(=O)N3CCN(c4ccc(F)cc4)CC3)c2)c1,-41.7,–
CCOc1ccc(C=NNC(=O)c2cccc3ccccc23)cc1OCC,-38.1,–
O=C(CSc1nnc(NC(=O)c2ccc3c(c2)OCO3)s1)NCc1ccco1,–,17.8 µM (active)
O=C(Nc1cccc(S(=O)(=O)N2CCCCC2)c1)c1cnccn1,-31.3,–
CC(NC(=O)C1CCN(CCOc2ccc(Cl)cc2)CC1)c1cccc2ccccc12 (centres undefined),-31.2,–
Cc1nc(NC(=O)/C=C/c2ccc(C(C)(C)C)cc2)sc1C(=O)N(C)C,-38.4,–
Cc1ccc(-c2nc(CS(=O)CC(=O)N3CCN(c4ccc(F)cc4)CC3)c(C)o2)cc1 (centres undefined),-31.4,–
O=C(/C=C\Nc1ccc2c(c1)OCO2)c1ccc2c(c1)OCO2,–,17.8 µM (active)
COc1ccc2c(c1OC)C(=O)N1c3ccccc3C(=O)N(c3ccccc3F)C21 (centres undefined),-36.1,–
CCc1ccc(NC(=O)c2sc3nc(C)nc(N4CCN(c5ccccn5)CC4)c3c2C)cc1,-84.8,–
CCOCCCNC(=S)N1CCN(c2nc(-c3ccccc3)cs2)CC1,-30.3,–
COc1ccc(CNC(=O)Cn2c(=O)nc(-c3ccccc3)c3ccccc32)cc1OC,–,20 µM (active)
CC1(Cc2ccc(C(F)(F)F)o2)C(=O)Nc2cc(-c3ccc(F)cc3F)ccc21 (centres undefined),-34.1,–
Cc1ccc(C(=O)N2CCN(c3nc4ccccc4n3C)CC2)cc1,-32,–
CC1(c2nnc(-c3ccncc3)o2)CC(c2ccc([N+](=O)[O-])cc2)=NO1 (centres undefined),-40.5,–
CC(=O)c1ccc(NC(=O)c2ccc(-c3nc(CSc4ccccc4)c(C)o3)cc2)cc1,-33.9,–
CCCN1C(=O)c2cc(C(=O)Nc3ccccc3OC)ccc2C1Nc1ccccc1OC (centres undefined),-38.9,–
CCc1ccc2oc(-c3cc(N=Cc4cccc(OC)c4O)ccc3O)nc2c1,–,20 µM (active)
CC(C)(C)NC(=O)NC(=O)CN1CCN(C(c2ccccc2)c2ccccc2)CC1,-40.2,–
CCc1ccc(S(=O)(=O)N/N=C\c2ccc3c(c2)OCO3)cc1,108,–
CCCCn1c(N)c(N(CCC(C)C)C(=O)c2ccc3c(c2)OCO3)c(=O)[nH]c1=O,-42,–
CC1c2cc3c(cc2CCN1C(=O)c1ccc(C(F)(F)F)cc1)OCCCO3 (centres undefined),-34.3,–

Structure (SMILES),"activity, negative = inhibition [%]",Potency
Cc1cc(=S)nc(-c2ccccn2)[nH]1,-33.8,–
Cc1nn2cc(-c3ncc(C(F)(F)F)cc3Cl)cnc2c1Br,–,8.91 µM (active)
COc1ccccc1N1CCN(C(=O)c2ccccc2Oc2ccccc2)CC1,-42.1,–
CSc1ccccc1NC(=O)CSCc1ccc(Br)cc1,-36.5,–
Cc1oc(-c2ccccc2F)nc1CS(=O)(=O)CC(=O)NC1CCCC(C)C1C (centres undefined),-30.8,–
CCc1ccc(-n2c(=O)c3c4c(sc3n(CC(=O)N3CCCCC3CC)c2=O)CCC4)cc1 (centres undefined),-31.9,–
Fc1ccccc1-c1csc(=Nc2cccnc2)n1CCCn1ccnc1,-40,–
CCOC(=O)c1ccc(N2C=C(C(=O)OC)C(c3ccc(OC)c(O)c3)C(C(=O)OC)=C2)cc1,-35,–
c1ccc(-c2nnc(-c3ccccn3)s2)nc1,–,14.1 µM (active)
COc1cccc(C(=O)Nc2cccc(OCc3cc(=O)n4cccc(C)c4n3)c2)c1,-33.9,–
Cc1ccc(Nc2sc(C(=O)c3ccccc3)c(N)c2C(=O)Nc2ccc(Cl)cc2)cc1,–,15.8 µM (active)
Cc1ccc(S(=O)(=O)N(C)CCCC(=O)Nc2ccncc2)cc1,-35,–
O=C(COc1ccc(F)cc1)Nc1ccc2nc(SCC(=O)N3CCOCC3)sc2c1,–,25.1 µM (active)
CCc1nc2ccc(C(=O)Nc3cc(-c4ccccc4)ccc3OC)cn2c1N(C=O)CCC(C)C,-32.4,–
Cc1ccc(Nc2nc(N)nc(CN3CCN(c4ccccc4F)CC3)n2)cc1,-33,–
CCOC(=O)c1cc(C)n(CC2CCC(C(=O)Nc3ccc(OC)cc3)CC2)c1C (centres undefined),-31.8,–
O=C(Nc1ccccc1Cc1ccccc1)c1ccccc1NS(=O)(=O)c1ccc(Cl)s1,-37.5,–
COc1cc(C)c(-c2[nH]ncc2-c2csc(C)n2)c(O)c1,-38.2,–
COc1ccc(-c2nsc3c(N4CCCC4)ncnc23)cc1,–,22.4 µM (active)
Cc1cc2nc(N3C(=O)CNC3=S)sc2cc1C,–,20 µM (active)
CN(C)S(=O)(=O)N1CCc2ccc(NC(=O)c3ccc(C(F)(F)F)cc3)cc2C1,-41,–
Cc1ccc(C(=O)N(CC(=O)Nc2sc(C)c(C)c2C(N)=O)C2CCCC2)cc1,-39.9,–
CCOC(=O)c1sc2nc(CC(=O)OC)nc(N3CCN(c4ccc(OC)cc4)CC3)c2c1C,-48.5,–
Cc1ccc(-c2noc(-c3ccc(N4CCCCC4)c([N+](=O)[O-])c3)n2)cc1,-32.2,–
